Residue numbers refer to the chain shown, from its start.

Common to all, as to test: PBM; 200 nM protein, PBS
Common to all, as to conditions: dsDNA, one strand shown

For test [1], the target named is ALX3 (Homo sapiens, UniProt O95076 139-225, N203Q).
The target of test [2] is ALX3 (Homo sapiens, UniProt O95076 139-225).
The target of test [3] is ALX3 (Homo sapiens, UniProt O95076 139-225, L168Q).
Test [4] concerns the target ALX3 (Homo sapiens, UniProt O95076 139-225, L168V).
Test [5] addresses ALX3 (Homo sapiens, UniProt O95076 139-225, N203S).
Test [6] concerns the target T1, NKX2-6 (Homo sapiens, UniProt A6NCS4 118-204).
T1 sequence: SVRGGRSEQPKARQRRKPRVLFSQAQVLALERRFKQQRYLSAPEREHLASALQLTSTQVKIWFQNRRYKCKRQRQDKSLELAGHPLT

The target of test [7] is T2, NKX2-6 (Homo sapiens, UniProt A6NCS4 118-204, F151L).
T2 sequence: T1 sequence with F34L

For test [8], the target named is VAX1 (Homo sapiens, UniProt Q5SQQ9 86-172).
VAX1 (Homo sapiens, UniProt Q5SQQ9 86-172), sequence (Q5SQQ9 86-172): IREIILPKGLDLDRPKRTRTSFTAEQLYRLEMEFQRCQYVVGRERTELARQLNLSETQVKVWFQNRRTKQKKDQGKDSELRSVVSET
Test [9] has as its target VAX1 (Homo sapiens, UniProt Q5SQQ9 86-172, T142I).
Test [10] has as its target VAX1 (Homo sapiens, UniProt Q5SQQ9 86-172, K157R).
Test [11] has as its target T3, PAX4 (Homo sapiens, UniProt O43316 9-242, F177V).
T3 sequence: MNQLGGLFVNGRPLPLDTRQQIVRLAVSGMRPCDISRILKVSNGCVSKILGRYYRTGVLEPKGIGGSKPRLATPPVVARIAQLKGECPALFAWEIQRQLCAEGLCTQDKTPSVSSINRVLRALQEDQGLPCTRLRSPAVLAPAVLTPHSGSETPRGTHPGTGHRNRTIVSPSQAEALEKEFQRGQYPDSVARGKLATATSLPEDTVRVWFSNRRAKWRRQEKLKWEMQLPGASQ

The target of test [12] is T4, PAX4 (Homo sapiens, UniProt O43316 9-242, R227W).
T4 sequence: T3 sequence with V169F, R219W

Test [13] addresses HOXD13 (Homo sapiens, UniProt P35453 263-343, T313R).
For test [14], the target named is HOXD13 (Homo sapiens, UniProt P35453 263-343).
HOXD13 (Homo sapiens, UniProt P35453 263-343), sequence (P35453 263-343): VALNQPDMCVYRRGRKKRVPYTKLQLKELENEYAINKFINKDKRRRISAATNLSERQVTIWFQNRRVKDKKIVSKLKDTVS
For test [15], the target named is HOXD13 (Homo sapiens, UniProt P35453 263-343, T313A).
HOXD13 (Homo sapiens, UniProt P35453 263-343, T313A), sequence (P35453 263-343 T313A): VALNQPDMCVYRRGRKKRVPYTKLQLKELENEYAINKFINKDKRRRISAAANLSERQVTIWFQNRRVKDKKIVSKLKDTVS
In a further test the target is HOXC9 (Homo sapiens, UniProt P31274 178-260, R222W).
HOXC9, sequence (P31274 178-260 R222W): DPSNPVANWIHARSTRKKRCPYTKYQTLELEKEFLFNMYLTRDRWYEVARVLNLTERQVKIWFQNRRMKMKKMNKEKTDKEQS

ALX3 (Homo sapiens, UniProt O95076 139-225, N203Q), sequence (O95076 139-225 N203Q): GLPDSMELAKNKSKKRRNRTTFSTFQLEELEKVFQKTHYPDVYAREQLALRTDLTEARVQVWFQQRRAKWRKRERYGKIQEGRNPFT
ALX3 (Homo sapiens, UniProt O95076 139-225), sequence (O95076 139-225): as the sequence (O95076 139-225 N203Q) above, with Q65N counted along it
ALX3 (Homo sapiens, UniProt O95076 139-225, L168Q), sequence (O95076 139-225 L168Q): as the sequence (O95076 139-225 N203Q) above, with L30Q, Q65N counted along it
ALX3 (Homo sapiens, UniProt O95076 139-225, L168V), sequence (O95076 139-225 L168V): as the sequence (O95076 139-225 N203Q) above, with L30V, Q65N counted along it
ALX3 (Homo sapiens, UniProt O95076 139-225, N203S), sequence (O95076 139-225 N203S): as the sequence (O95076 139-225 N203Q) above, with Q65S counted along it
VAX1 (Homo sapiens, UniProt Q5SQQ9 86-172, K157R), sequence (Q5SQQ9 86-172 K157R): as the sequence (Q5SQQ9 86-172) above, with K72R counted along it
VAX1 (Homo sapiens, UniProt Q5SQQ9 86-172, T142I), sequence (Q5SQQ9 86-172 T142I): as the sequence (Q5SQQ9 86-172) above, with T57I counted along it
HOXD13 (Homo sapiens, UniProt P35453 263-343, T313R), sequence (P35453 263-343 T313R): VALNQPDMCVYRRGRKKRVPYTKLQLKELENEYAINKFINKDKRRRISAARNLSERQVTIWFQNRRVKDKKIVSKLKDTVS

For CAGTTACG, the binding signal was 8 upbm affinity estimate (log intensity, higher = more binding, comparable within an allelic series) in the test with ALX3 [1]; 8.89 upbm affinity estimate (log intensity, higher = more binding, comparable within an allelic series) with ALX3 [2]; 8.09 upbm affinity estimate (log intensity, higher = more binding, comparable within an allelic series) with ALX3 [3]; 8.1 upbm affinity estimate (log intensity, higher = more binding, comparable within an allelic series) in the test with ALX3 [4]; 8.08 upbm affinity estimate (log intensity, higher = more binding, comparable within an allelic series) in the test with ALX3 [5].
Take GCACCCCC: the binding signal with ALX3 [1] is 7.73 upbm affinity estimate (log intensity, higher = more binding, comparable within an allelic series); with NKX2-6 [6] it was 9.22 upbm affinity estimate (log intensity, higher = more binding, comparable within an allelic series); with ALX3 [2] it was 7.8 upbm affinity estimate (log intensity, higher = more binding, comparable within an allelic series); with ALX3 [3] it was 7.58 upbm affinity estimate (log intensity, higher = more binding, comparable within an allelic series); with NKX2-6 [7] it was 9.15 upbm affinity estimate (log intensity, higher = more binding, comparable within an allelic series); in the test with ALX3 [4], 7.59 upbm affinity estimate (log intensity, higher = more binding, comparable within an allelic series). The binding signal in the test with ALX3 [5] is 7.76 upbm affinity estimate (log intensity, higher = more binding, comparable within an allelic series).
CACCGCCG: the binding signal with ALX3 [1] is 7.75 upbm affinity estimate (log intensity, higher = more binding, comparable within an allelic series); with ALX3 [2] it was 7.68 upbm affinity estimate (log intensity, higher = more binding, comparable within an allelic series); with ALX3 [3], 7.66 upbm affinity estimate (log intensity, higher = more binding, comparable within an allelic series); with ALX3 [4], 7.7 upbm affinity estimate (log intensity, higher = more binding, comparable within an allelic series); with ALX3 [5] it was 7.75 upbm affinity estimate (log intensity, higher = more binding, comparable within an allelic series).
Consider CCCCCCAA, for which the binding signal in the test with ALX3 [1] was 7.79 upbm affinity estimate (log intensity, higher = more binding, comparable within an allelic series); with ALX3 [2], 7.79 upbm affinity estimate (log intensity, higher = more binding, comparable within an allelic series); in the test with ALX3 [3] it was 7.64 upbm affinity estimate (log intensity, higher = more binding, comparable within an allelic series); with ALX3 [4], 7.7 upbm affinity estimate (log intensity, higher = more binding, comparable within an allelic series); in the test with ALX3 [5], 7.81 upbm affinity estimate (log intensity, higher = more binding, comparable within an allelic series).
For AGCCGGCG, the binding signal was 7.78 upbm affinity estimate (log intensity, higher = more binding, comparable within an allelic series) with ALX3 [1]; 7.6 upbm affinity estimate (log intensity, higher = more binding, comparable within an allelic series) with ALX3 [2]; 6.78 upbm affinity estimate (log intensity, higher = more binding, comparable within an allelic series) with VAX1 [8]; 7.66 upbm affinity estimate (log intensity, higher = more binding, comparable within an allelic series) in the test with ALX3 [3]; 7.63 upbm affinity estimate (log intensity, higher = more binding, comparable within an allelic series) with ALX3 [4]; 6.99 upbm affinity estimate (log intensity, higher = more binding, comparable within an allelic series) with VAX1 [9]. For the same sequence, the binding signal with ALX3 [5] is 7.77 upbm affinity estimate (log intensity, higher = more binding, comparable within an allelic series); with VAX1 [10], 6.79 upbm affinity estimate (log intensity, higher = more binding, comparable within an allelic series).
ACCGGTTA: the binding signal was 8.13 upbm affinity estimate (log intensity, higher = more binding, comparable within an allelic series) in the test with ALX3 [1]; 9.46 upbm affinity estimate (log intensity, higher = more binding, comparable within an allelic series) in the test with ALX3 [2]; 8.24 upbm affinity estimate (log intensity, higher = more binding, comparable within an allelic series) with ALX3 [3]; 8.11 upbm affinity estimate (log intensity, higher = more binding, comparable within an allelic series) with ALX3 [4]; 8.2 upbm affinity estimate (log intensity, higher = more binding, comparable within an allelic series) with ALX3 [5].
GCGCGAGC: the binding signal in the test with ALX3 [1] was 7.77 upbm affinity estimate (log intensity, higher = more binding, comparable within an allelic series); with ALX3 [2] it was 7.84 upbm affinity estimate (log intensity, higher = more binding, comparable within an allelic series); in the test with ALX3 [3] it was 7.77 upbm affinity estimate (log intensity, higher = more binding, comparable within an allelic series); with ALX3 [4], 7.76 upbm affinity estimate (log intensity, higher = more binding, comparable within an allelic series); in the test with ALX3 [5] it was 7.83 upbm affinity estimate (log intensity, higher = more binding, comparable within an allelic series).
Turning to ATATAATA, the binding signal with ALX3 [1] was 8.64 upbm affinity estimate (log intensity, higher = more binding, comparable within an allelic series); with PAX4 [11] it was 10.8 upbm affinity estimate (log intensity, higher = more binding, comparable within an allelic series); in the test with PAX4 [12] it was 10.9 upbm affinity estimate (log intensity, higher = more binding, comparable within an allelic series); with ALX3 [5], 8.68 upbm affinity estimate (log intensity, higher = more binding, comparable within an allelic series).
Turning to AGAGGGGG, the binding signal was 7.63 upbm affinity estimate (log intensity, higher = more binding, comparable within an allelic series) with ALX3 [1]; 7.93 upbm affinity estimate (log intensity, higher = more binding, comparable within an allelic series) with ALX3 [2]; 7.69 upbm affinity estimate (log intensity, higher = more binding, comparable within an allelic series) with ALX3 [3]; 7.67 upbm affinity estimate (log intensity, higher = more binding, comparable within an allelic series) with ALX3 [4]; 7.59 upbm affinity estimate (log intensity, higher = more binding, comparable within an allelic series) with ALX3 [5].
With TATTAAAA, the binding signal with ALX3 [1] is 8.56 upbm affinity estimate (log intensity, higher = more binding, comparable within an allelic series); in the test with HOXD13 [13], 10.8 upbm affinity estimate (log intensity, higher = more binding, comparable within an allelic series); with HOXD13 [14] it was 11.8 upbm affinity estimate (log intensity, higher = more binding, comparable within an allelic series); in the test with HOXD13 [15], 11.8 upbm affinity estimate (log intensity, higher = more binding, comparable within an allelic series); with HOXC9, 11.1 upbm affinity estimate (log intensity, higher = more binding, comparable within an allelic series).
